From PubChem
F-actin modifier: modifiers of F-actin cytoskeleton organization, primary screen, imaging, HUVEC, phalloidin staining, high-content imaging | HUVEC TNFa F-actin phalloidin imaging | inhibition, % at 2 µM | 91,000 tested, 0.18% active | AID 836, 2007;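 active means inhibition above the batch mean plus 3 SD and confirmed as a hit by visual image inspection, cut at about 30% in these data, passing the limit was not always enough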
sEH inhibitor: soluble epoxide hydrolase inhibitors, primary screen, biochemical, human sEH. recombinant human sEH enzymatic activity assay. inhibition, % at 2 µM. 91,000 tested, 0.34% active; in the data active means inhibition above about 80%
Target sequence (P34913 whole entry, looked up): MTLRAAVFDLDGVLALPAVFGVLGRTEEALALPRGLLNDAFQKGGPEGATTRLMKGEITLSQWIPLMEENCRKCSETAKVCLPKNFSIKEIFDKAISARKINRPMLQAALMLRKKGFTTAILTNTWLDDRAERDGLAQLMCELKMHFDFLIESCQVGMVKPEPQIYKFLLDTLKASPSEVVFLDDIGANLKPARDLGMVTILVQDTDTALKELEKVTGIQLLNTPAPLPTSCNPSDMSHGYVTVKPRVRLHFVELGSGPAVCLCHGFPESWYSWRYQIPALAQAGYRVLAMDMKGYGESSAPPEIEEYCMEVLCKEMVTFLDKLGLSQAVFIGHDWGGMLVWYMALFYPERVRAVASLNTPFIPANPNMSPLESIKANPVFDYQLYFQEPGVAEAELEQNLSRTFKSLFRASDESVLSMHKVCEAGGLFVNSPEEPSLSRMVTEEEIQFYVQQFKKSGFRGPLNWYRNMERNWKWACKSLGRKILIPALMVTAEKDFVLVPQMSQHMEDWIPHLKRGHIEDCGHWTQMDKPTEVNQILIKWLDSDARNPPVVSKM
Candida biofilm: clotrimazole potentiators killing Candida biofilms, primary screen, with clotrimazole, Alamar Blue; C. albicans biofilm + clotrimazole; inhibition, % at 6 µM; 85,000 tested, 0.14% active;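 active means inhibition above 20%; inactive means inhibition below 20%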;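 further: preformed 24 hr biofilms exposed to compound for 48 hr; 0% = biofilm without compound and 100% = blank killed by clotrimazole plus chlorhexidine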
sEH act: soluble epoxide hydrolase activators, primary screen, biochemical, human sEH. Bifunctional epoxide hydrolase 2 (Homo sapiens), P34913. purified human sEH enzymatic activity, activator screen. activation, % at 2 µM. 91,000 tested, 0.04% active. AID 717, 2007; in the data active means activation above about 37%
Measles CPE: compounds protecting cells from measles virus cytopathic effect, primary screen, measles RdRp inhibitor project, single point, MLSMR library, absorbance. Measles virus-infected cells, CPE protection. 140,000 tested, 1.5% active. AID 841, 2007. protection (pct of control), % at 4 µM; in the data active means protection mostly above about 24%, no sharp cut-off; inactive means mostly below about 26%
* marks the source's active call; other numbers are inactive results; x = no result shown. Sampled rows, rich in hits. Any-hit rate of the full collection: about 1.9%.

SMILES	F-actin modifier	sEH inhibitor	Candida biofilm	sEH act	Measles CPE
Cn1c(N2CCN(C(=O)Nc3ccc(C(F)(F)F)cc3)CC2)nc2ccccc21	-8	47	7	-47	14
COC(=O)c1ccccc1NC(=S)NC(=O)c1cccc2ccccc12	1	-7	x	5	59*
C/C(=N/OC(=O)c1c(F)cccc1F)c1nccs1	7	-40	x	39*	3
CC1Nc2nc(NC(=O)C(C)(C)C)[nH]c(=O)c2N(C)C1C (stereo unspecified)	x	x	x	x	73*
COc1ccccc1NC(=O)c1ccc(NC(=O)COC(=O)C2(C)CC2(Cl)Cl)cc1 (stereo unspecified)	x	x	x	x	22
O=C1c2ccccc2NC2CCCCCN12 (stereo unspecified)	6	6	6	-7	11
Cn1c(C(=O)NCc2cccs2)cc2oc3ccccc3c21	x	x	x	x	48*
O=S(=O)(/C=C/c1ccccc1)N1CCN(c2cccc(Cl)c2)CC1	-6	-38	4	38*	9
CCOC(=O)c1cccc(NC(=O)CSc2nnc(C3CCCCC3)n2CC)c1	x	9	5	-8	17
Cc1c(Br)c([N+](=O)[O-])nn1C(C)C(=O)Nc1c(C)n(C)n(-c2ccccc2)c1=O (stereo unspecified)	-6	-5	x	8	4
CC(=O)Nc1cc(ON=C(C)C)cc([N+](=O)[O-])c1	x	x	x	x	47*
Cc1cccc(-n2c(SCC(=O)Nc3ncc(Cl)cc3Cl)nc3ccccc32)c1	x	x	x	x	43*
COc1cccc(OC)c1C(=O)Nn1c(-c2cccs2)nc2ccccc2c1=O	x	x	x	x	4
Cc1ccc(OCc2nc(-c3ccc(Cl)cc3)n[nH]2)cc1	11	18	4	-14	33*
CC(=O)Nc1ccc(S(=O)(=O)NC2(C(F)(F)F)C(=O)Nc3c2c(=O)[nH]c(=O)n3C)cc1 (stereo unspecified)	34*	0	-4	2	5
COC(=O)C(C)Sc1nc2c(cnn2-c2ccc(C)cc2)c(=O)[nH]1 (stereo unspecified)	-33	-2	-2	0	59*
CCOC(=O)CCSc1nc(C)c2ccccc2n1	-20	-11	7	11	56*
COc1cccc(NC(=O)CCC(=O)NCc2ccco2)c1	22	6	x	-5	86*
O=C(CCl)Nc1cccc(-c2cnc3ccccc3n2)c1	-13	-6	2	6	2
Cc1cc(C)cc(NC(=O)C(Nc2ccccc2)c2ccccc2)c1 (stereo unspecified)	x	x	x	x	46*
CCCC(=O)NCCc1ccc(F)cc1	1	-9	1	11	13
O=CN(Cc1ccco1)C1(C(=O)NC2CCCCC2)CCCCC1	23	8	-2	-8	18
O=C(Nc1nccs1)c1cc2c(s1)-c1ccccc1OC2	4	x	x	x	18
C=C(C)c1cccc(C(C)(C)NC(=O)Nc2ccc(Cl)cn2)c1	x	x	x	x	25
Cc1[nH]c2ccccc2c1C(=O)C(=O)N1CC=C(c2ccccc2)CC1	x	x	x	x	4
SMILES	F-actin modifier	sEH inhibitor	Candida biofilm	sEH act	Measles CPE
CCn1c(=O)[nH]c2ccccc2c1=O	5	-6	8	6	15
Cc1ccccc1C(=O)Oc1ccc(Sc2ccc(O)cc2)cc1	-2	-13	x	16	19
FC(F)Sc1nc(-c2ccccc2)c(-c2ccccc2)n1C(F)F	x	x	x	x	34*
COC(=O)CN(c1ccc2c(c1)OCCO2)S(=O)(=O)c1ccccc1	-8	5	4	-8	9
Cc1cc(S(=O)(=O)NCC(c2ccccc2)c2ccccc2)ccc1-n1cnnn1	x	-11	0	9	23*
O=c1cc(-c2ccc(Cl)cc2)[nH][nH]1	0	-8	9	11	41*
N#Cc1ccc(C(=O)NCC(c2ccco2)N2CCCC2)cc1 (stereo unspecified)	-1	-6	-2	6	13
CS(=O)(=O)Nc1cccc(C(=O)CC2(O)C(=O)Nc3ccc(Br)cc32)c1 (stereo unspecified)	-16	8	3	-8	34*
CC(=O)N1CCN=C1SCc1cccc(C(F)(F)F)c1	-28	3	x	-4	19
COc1cc(/C=N/OCC(=O)Nc2ccc(OC(F)F)cc2)ccc1OCc1ccccc1	x	x	x	x	22
COc1ccccc1N1CCN(Cc2ccsc2)CC1	15	0	7	2	19
